Source: PubChem BioAssay (EPA / NIEHS)
Values joined by “and” are separate entries in the source; they are usually repeats but may differ in a detail not shown here. Identical values can stand only once. Inconclusive results are not listed. Where a structure was tested more than once in an assay, its records may differ in their call. Active and inactive are the calls of the source. The calls were made as follows, unless noted: active = hit-call score of the fitted dose curve at least 0.9, where 1 is the maximum; inconclusive = response in the unintended direction; inactive = score below 0.9.

Assays:
[1] = ATG_NRF2_ARE_CIS: Attagene CIS-FACTORIAL HepG2 Assay for human Nuclear Factor Erythroid 2 Related Factor 2 (NFR2) response to Antioxidant Response Elements (ARE) (AID 2282992; active = hit-call score of the fitted dose curve at least 0.9, where 1 is the maximum; inactive = score below 0.9;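 as to AC50: reporter mRNA level measured by RT-PCR and capillary electrophoresis fluorescence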); conditions: HepG2 Attagene ARE/NRF2 reporter, transcription factor activity; actives raise or lower the signal
How it was run: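 HepG2 cells transiently transfected with multiplexed cis-regulated reporter transcription units measure endogenous transcription factor activity. Reporter mRNA at 24 h is quantified by RT-PCR, fluorescent labelling and capillary electrophoresis, with bidirectional fitting relative to DMSO.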

[2] = ATG_Oct_MLP_CIS: Attagene CIS-FACTORIAL HepG2 Assay for human Octamer-Binding Transcription Factor (Oct) (AID 2282993; active = hit-call score of the fitted dose curve at least 0.9, where 1 is the maximum; inactive = score below 0.9); conditions: HepG2 Attagene cis-factorial Oct reporter, mRNA; actives raise or lower the signal
How it was run: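 Transfected HepG2 cells, 24 h treatment. Reporter mRNA quantified by RT-PCR–capillary electrophoresis; bidirectional fitting against DMSO.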

[3] = molecular target: Cellular tumor antigen p53 (Homo sapiens) (UniProt P04637); experiment: ATG_p53_CIS: Attagene CIS-FACTORIAL HepG2 Assay for human p53 Transcription Factor (AID 2282994; active = hit-call score of the fitted dose curve at least 0.9, where 1 is the maximum; inactive = score below 0.9); conditions: HepG2 p53 cis-element reporter, Attagene mRNA; actives raise or lower the signal
Sequence of Cellular tumor antigen p53 (Homo sapiens) (P04637 whole entry, looked up): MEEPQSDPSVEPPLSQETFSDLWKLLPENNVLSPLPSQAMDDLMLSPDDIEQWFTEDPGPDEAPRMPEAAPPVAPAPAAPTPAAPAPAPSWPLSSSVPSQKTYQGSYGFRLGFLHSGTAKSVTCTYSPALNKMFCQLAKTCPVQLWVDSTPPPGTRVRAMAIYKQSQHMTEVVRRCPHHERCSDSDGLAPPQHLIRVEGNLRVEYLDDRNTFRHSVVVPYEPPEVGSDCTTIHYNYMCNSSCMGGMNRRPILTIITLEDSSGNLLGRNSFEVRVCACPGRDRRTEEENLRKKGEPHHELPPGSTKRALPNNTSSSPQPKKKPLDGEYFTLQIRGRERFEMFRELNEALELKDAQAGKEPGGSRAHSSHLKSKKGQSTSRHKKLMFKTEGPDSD
How it was run: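 HepG2 cells transiently transfected with multiplexed cis-regulated reporter transcription units read endogenous TF activity. After 24 h compound exposure, reporter mRNA was quantified by RT-PCR, fluorescent labelling, HpaI digestion and capillary electrophoresis; bidirectional fits versus DMSO baseline.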

[4] = molecular target: human Peroxisome Proliferator-activated Receptor alpha (PPARa), PPARA (gene 5465) (UniProt Q07869); experiment: ATG_PPARa_TRANS: Attagene TRANS-FACTORIAL HepG2 Assay for human Peroxisome Proliferator-activated Receptor alpha (PPARa) (AID 2283001);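 as to AC50: potency for gain of reporter signal over DMSO so agonist or activator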
Sequence of human Peroxisome Proliferator-activated Receptor alpha (PPARa), PPARA (gene 5465) (Q07869 whole entry, looked up, the tested form may be a part): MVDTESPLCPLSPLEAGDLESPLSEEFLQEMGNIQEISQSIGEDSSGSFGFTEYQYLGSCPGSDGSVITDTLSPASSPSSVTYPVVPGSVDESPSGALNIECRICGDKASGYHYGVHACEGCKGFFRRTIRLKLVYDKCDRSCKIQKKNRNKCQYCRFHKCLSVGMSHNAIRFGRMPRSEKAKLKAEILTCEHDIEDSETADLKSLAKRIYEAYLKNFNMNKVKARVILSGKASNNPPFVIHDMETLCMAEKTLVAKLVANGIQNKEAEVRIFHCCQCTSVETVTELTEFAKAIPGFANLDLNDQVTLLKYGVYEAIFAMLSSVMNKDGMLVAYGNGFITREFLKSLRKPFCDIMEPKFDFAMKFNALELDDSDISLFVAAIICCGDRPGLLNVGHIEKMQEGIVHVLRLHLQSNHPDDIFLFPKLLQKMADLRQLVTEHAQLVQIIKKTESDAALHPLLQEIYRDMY
How it was run: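 Measures transcriptional activity of an exogenous chimeric PPARa-Gal4 protein in transiently transfected HepG2 cells after 24 h dosing. Reporter mRNA quantified via RT-PCR and capillary electrophoresis; DMSO served as negative control.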

[5] = molecular target: human Peroxisome Proliferator-activated Receptor delta (PPARd), PPARD (gene 5467) (UniProt Q03181); experiment: ATG_PPARd_TRANS: Attagene TRANS-FACTORIAL HepG2 Assay for human Peroxisome Proliferator-activated Receptor delta (PPARd) (AID 2283002)
Sequence of human Peroxisome Proliferator-activated Receptor delta (PPARd), PPARD (gene 5467) (Q03181 whole entry, looked up, the tested form may be a part): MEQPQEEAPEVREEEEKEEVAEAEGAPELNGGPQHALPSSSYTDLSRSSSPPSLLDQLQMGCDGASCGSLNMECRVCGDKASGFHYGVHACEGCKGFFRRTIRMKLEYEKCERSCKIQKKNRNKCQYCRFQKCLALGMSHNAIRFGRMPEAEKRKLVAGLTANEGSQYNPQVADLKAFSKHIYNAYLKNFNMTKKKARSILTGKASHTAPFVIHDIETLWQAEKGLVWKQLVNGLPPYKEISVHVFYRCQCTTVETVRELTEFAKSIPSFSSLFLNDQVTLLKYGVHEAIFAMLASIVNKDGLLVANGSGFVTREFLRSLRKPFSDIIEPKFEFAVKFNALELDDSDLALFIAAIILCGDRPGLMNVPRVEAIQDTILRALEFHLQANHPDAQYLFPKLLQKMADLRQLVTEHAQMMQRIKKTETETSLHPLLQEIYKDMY
How it was run: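 Read-out: reporter mRNA induction, quantified by fluorescent RT-PCR products resolved by capillary electrophoresis. Human HepG2 liver cells carried transiently transfected Gal4-UAS reporter constructs with chimeric NR-Gal4 fusions. Cells were dosed for 24 h; DMSO served as baseline.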

[6] = molecular target: Peroxisome proliferator-activated receptor gamma (Homo sapiens) (UniProt P37231); experiment: ATG_PPARg_TRANS: Attagene TRANS-FACTORIAL HepG2 Assay for human Peroxisome Proliferator-activated Receptor-gamma (PPARg) (AID 2283007)
Sequence of Peroxisome proliferator-activated receptor gamma (Homo sapiens) (P37231 whole entry, looked up, the tested form may be a part): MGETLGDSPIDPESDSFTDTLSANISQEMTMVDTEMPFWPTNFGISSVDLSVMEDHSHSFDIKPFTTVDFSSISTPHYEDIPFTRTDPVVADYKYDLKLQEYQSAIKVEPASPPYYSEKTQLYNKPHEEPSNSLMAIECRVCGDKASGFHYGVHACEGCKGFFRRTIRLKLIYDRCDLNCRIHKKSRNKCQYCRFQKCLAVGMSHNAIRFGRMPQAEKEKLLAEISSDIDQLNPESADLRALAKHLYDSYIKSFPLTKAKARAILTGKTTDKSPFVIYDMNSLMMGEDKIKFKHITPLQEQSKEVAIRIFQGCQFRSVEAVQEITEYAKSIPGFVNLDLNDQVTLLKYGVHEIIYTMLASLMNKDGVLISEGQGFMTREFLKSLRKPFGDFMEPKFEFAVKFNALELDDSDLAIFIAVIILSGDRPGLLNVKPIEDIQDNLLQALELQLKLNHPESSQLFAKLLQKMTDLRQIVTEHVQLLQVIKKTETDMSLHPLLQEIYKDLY
How it was run: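 Liver-derived HepG2 cells expressing an exogenous NR-Gal4 chimera alongside GAL4-UAS reporter genes; 24 h exposure. Fluorescence of reporter RT-PCR products, separated by capillary electrophoresis, gives mRNA induction relative to DMSO.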

[7] = molecular target: human Retinoic Acid Receptor gamma (RARg), RARG (gene 5916) (UniProt P13631); experiment: ATG_RARg_TRANS: Attagene TRANS-FACTORIAL HepG2 Assay for human Retinoic Acid Receptor gamma (RARg) (AID 2283009)
Sequence of human Retinoic Acid Receptor gamma (RARg), RARG (gene 5916) (P13631 whole entry, looked up, the tested form may be a part): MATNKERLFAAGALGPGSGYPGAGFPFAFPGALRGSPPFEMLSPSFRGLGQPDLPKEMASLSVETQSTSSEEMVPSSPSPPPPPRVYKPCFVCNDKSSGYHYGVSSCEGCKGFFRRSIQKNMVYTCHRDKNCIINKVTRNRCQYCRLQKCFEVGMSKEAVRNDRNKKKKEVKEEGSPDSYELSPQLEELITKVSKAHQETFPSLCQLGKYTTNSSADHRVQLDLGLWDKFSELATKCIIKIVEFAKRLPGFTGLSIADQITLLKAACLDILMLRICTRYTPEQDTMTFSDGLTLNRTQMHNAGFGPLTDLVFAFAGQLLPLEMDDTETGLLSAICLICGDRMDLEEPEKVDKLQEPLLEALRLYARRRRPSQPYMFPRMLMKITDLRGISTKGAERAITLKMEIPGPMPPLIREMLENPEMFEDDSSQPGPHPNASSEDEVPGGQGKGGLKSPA
How it was run: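 HepG2, RARg-GAL4 TRANS system, 24 h exposure; reporter mRNA by RT-PCR + CE fluorescence; increase over DMSO.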

[8] = molecular target: human RAR-related Orphan Receptor beta (RORb), RORB (gene 6096) (UniProt Q92753); experiment: ATG_RORb_TRANS: Attagene TRANS-FACTORIAL HepG2 Assay for human RAR-related Orphan Receptor beta (RORb) (AID 2283010)
Sequence of human RAR-related Orphan Receptor beta (RORb), RORB (gene 6096) (Q92753 whole entry, looked up, the tested form may be a part): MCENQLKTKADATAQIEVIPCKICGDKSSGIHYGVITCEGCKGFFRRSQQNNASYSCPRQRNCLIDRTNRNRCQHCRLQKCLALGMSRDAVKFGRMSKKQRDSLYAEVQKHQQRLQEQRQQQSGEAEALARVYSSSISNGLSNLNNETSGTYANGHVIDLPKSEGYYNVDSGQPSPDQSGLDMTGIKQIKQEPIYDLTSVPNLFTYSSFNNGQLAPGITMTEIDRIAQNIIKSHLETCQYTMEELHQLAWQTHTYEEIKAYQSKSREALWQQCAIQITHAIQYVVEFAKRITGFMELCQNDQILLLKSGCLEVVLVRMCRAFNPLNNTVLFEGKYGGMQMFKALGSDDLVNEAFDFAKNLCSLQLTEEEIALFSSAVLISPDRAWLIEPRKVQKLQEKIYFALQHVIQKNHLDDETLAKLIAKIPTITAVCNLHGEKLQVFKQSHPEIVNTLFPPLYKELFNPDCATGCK
How it was run: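 In this TRANS-format test, human HepG2 cells express chimeric NR-Gal4 fusion proteins driving GAL4-UAS reporters. After 24 h dosing, reporter transcripts are measured by fluorescent RT-PCR/capillary electrophoresis, with DMSO as negative control.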

[9] = molecular target: human RAR-related Orphan Receptor gamma (RORg), RORC (gene 6097) (UniProt P51449); experiment: ATG_RORg_TRANS: Attagene TRANS-FACTORIAL HepG2 Assay for human RAR-related Orphan Receptor gamma (RORg) (AID 2283011)
How it was run: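 First, HepG2 liver cells were transfected with GAL4-UAS-driven reporter constructs and the RORg-Gal4 fusion. Next, they were treated with chemical for 24 h. Finally, reporter mRNA was quantified by RT-PCR and capillary electrophoresis, with upward activity fitted against DMSO.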

[10] = molecular target: Retinoic acid receptor RXR-alpha (Homo sapiens) (UniProt P19793); experiment: ATG_RXRa_TRANS: Attagene TRANS-FACTORIAL HepG2 Assay for human Retinoid X Receptor alpha (RXRa) (AID 2283012)
Sequence of Retinoic acid receptor RXR-alpha (Homo sapiens) (P19793 whole entry, looked up, the tested form may be a part): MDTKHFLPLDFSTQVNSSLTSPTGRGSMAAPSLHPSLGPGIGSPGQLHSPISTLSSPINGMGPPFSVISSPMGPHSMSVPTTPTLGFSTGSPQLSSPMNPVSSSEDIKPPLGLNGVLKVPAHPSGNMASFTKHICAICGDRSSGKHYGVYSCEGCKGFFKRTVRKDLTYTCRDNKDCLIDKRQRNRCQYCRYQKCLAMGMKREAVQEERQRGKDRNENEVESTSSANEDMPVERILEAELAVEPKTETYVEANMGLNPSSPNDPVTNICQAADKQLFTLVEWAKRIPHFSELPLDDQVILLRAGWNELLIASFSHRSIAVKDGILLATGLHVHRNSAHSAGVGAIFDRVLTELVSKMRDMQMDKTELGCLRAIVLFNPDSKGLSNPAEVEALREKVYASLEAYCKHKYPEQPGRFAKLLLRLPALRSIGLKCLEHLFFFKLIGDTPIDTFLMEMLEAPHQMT
How it was run: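 Cells (HepG2) carried transiently transfected GAL4-responsive reporter units. Following a 24 h chemical incubation, reporter mRNA induction was read via RT-PCR fragment analysis; DMSO served as negative control and baseline.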

[11] = BSK_3C_TissueFactor: BioMAP Diversity Plus: 3C Assay for Tissue Factor Biomarker Activity (AID 2282997; active = hit-call score of the fitted dose curve at least 0.9, where 1 is the maximum; inactive = score below 0.9); conditions: BioMAP 3C HUVEC, tissue factor biomarker readout; actives raise or lower the signal
How it was run: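 ELISA read-out of Tissue Factor levels on human umbilical vein endothelium collected 24 h after chemical dosing. Gain or loss of signal was fitted relative to DMSO.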

[12] = BSK_3C_VCAM1: BioMAP Diversity Plus: 3C Assay for Vascular cell adhesion molecule 1 (VCAM1) Biomarker Activity (AID 2282999; active = hit-call score of the fitted dose curve at least 0.9, where 1 is the maximum; inactive = score below 0.9); conditions: BioMAP 3C HUVEC, VCAM1 ELISA, cytokine-stimulated; actives raise or lower the signal
How it was run: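 Human umbilical vein endothelial cells (3C system), biomarker read by ELISA 24 h after dosing; bidirectional fit against DMSO baseline. Cytotoxicity tracked by SRB total-protein staining in parallel cultures at biomarker time.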

[13] = BSK_4H_Eotaxin3: BioMAP Diversity Plus: 4H Assay for Eotaxin 3 Biomarker Activity (AID 2283000; active = hit-call score of the fitted dose curve at least 0.9, where 1 is the maximum; inactive = score below 0.9); conditions: primary human endothelial cells (HUVEC); actives raise or lower the signal
How it was run: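 Chemicals were added to human umbilical vein endothelium cultures, and Eotaxin-3 was quantified by ELISA at 24 h. Values were derived by bidirectional fitting with DMSO serving as negative control and activity baseline.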

[14] = BSK_3C_Proliferation: Cell Proliferation Assessment in the BioMAP Diversity Plus: 3C Assay (AID 2283006; active = hit-call score of the fitted dose curve at least 0.9, where 1 is the maximum; inactive = score below 0.9;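 as to AC50: potency may reflect either rise or fall in cell number versus DMSO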); conditions: primary human endothelial cells (HUVEC)
How it was run: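 Proliferation of human vascular endothelial primary cells after 48 h dosing, quantified as SRB-stained protein at 560 nm relative to DMSO.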

[15] = molecular target: Nuclear receptor subfamily 1 group I member 2 (Homo sapiens) (UniProt O75469); experiment: ATG_PXR_TRANS: Attagene TRANS-FACTORIAL HepG2 Assay for human Pregnane X Receptor (PXR) (AID 2283008)
Sequence of Nuclear receptor subfamily 1 group I member 2 (Homo sapiens) (O75469 whole entry, looked up, the tested form may be a part): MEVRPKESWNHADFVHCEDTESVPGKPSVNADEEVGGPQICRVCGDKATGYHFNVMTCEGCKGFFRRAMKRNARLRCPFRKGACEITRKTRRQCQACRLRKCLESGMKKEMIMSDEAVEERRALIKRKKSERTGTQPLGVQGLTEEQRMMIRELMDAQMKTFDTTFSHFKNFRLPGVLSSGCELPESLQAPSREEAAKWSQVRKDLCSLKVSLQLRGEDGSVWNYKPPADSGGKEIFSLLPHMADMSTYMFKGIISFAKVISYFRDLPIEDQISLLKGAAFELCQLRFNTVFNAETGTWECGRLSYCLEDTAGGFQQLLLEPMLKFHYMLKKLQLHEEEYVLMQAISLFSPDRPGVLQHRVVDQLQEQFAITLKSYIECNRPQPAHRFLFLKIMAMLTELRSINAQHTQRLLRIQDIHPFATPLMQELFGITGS
How it was run: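 HepG2 cells transiently transfected with multiple reporter units, here a PXR-GAL4 chimera driving a GAL4-UAS reporter; 24 h compound exposure. Reporter mRNA measured by RT-PCR, FAM labelling and capillary electrophoresis; gain of signal fitted against DMSO baseline.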

[16] = molecular target: human Retinoic Acid Receptor beta (RARb), RARB (gene 5915) (UniProt P10826); experiment: ATG_RARb_TRANS: Attagene TRANS-FACTORIAL HepG2 Assay for human Retinoic Acid Receptor beta (AID 2283004)
Sequence of human Retinoic Acid Receptor beta (RARb), RARB (gene 5915) (P10826 whole entry, looked up): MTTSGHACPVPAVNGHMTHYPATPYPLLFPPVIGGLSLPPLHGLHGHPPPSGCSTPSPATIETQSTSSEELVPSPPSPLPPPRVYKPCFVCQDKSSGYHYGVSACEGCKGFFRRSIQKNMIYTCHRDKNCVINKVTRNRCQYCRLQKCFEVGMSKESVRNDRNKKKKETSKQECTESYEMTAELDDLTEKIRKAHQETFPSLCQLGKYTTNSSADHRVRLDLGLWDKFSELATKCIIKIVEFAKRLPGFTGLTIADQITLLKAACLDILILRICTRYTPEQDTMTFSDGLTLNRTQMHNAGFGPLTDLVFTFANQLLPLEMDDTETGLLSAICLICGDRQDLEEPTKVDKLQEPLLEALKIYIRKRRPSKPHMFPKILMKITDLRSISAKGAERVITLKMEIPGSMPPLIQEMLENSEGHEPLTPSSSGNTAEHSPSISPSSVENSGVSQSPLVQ
How it was run: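 Transient transfection of HepG2 with multiple reporter units → chemical dosing, 24 h → total RNA isolation → RT with oligo(dT) → reporter-specific PCR, 6-FAM primer extension, HpaI digest → capillary electrophoresis. Positive direction vs DMSO control.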

[17] = molecular target: Retinoic acid receptor alpha (Homo sapiens) (UniProt P10276); experiment: ATG_RARa_TRANS: Attagene TRANS-FACTORIAL HepG2 Assay for human Retinoic Acid Receptor alpha (RARa) (AID 2283005)
Sequence of Retinoic acid receptor alpha (Homo sapiens) (P10276 whole entry, looked up, the tested form may be a part): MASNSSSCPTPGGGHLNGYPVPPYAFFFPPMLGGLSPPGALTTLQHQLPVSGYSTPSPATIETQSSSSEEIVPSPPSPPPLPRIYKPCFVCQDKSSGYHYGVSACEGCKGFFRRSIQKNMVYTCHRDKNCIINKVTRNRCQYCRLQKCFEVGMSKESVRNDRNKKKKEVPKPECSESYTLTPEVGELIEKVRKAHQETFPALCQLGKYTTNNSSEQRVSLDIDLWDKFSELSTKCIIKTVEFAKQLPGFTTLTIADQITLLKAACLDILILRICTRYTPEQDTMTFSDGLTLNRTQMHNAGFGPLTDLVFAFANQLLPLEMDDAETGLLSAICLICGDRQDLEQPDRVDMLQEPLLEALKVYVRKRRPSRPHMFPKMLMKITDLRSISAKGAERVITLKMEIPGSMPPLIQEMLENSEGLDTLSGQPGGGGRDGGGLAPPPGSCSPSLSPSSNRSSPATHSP
How it was run: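 HepG2 transiently transfected with multiplex GAL4-UAS reporter units including a human RARa–GAL4 chimera; 24 h compound exposure. Reporter mRNA quantified by RT-PCR, 6-FAM labeling and capillary electrophoresis; gain of signal versus DMSO.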

[18] = read-out: Intercellular Adhesion Molecule 1 (ICAM1), ICAM1 (gene 3383); experiment: BSK_3C_ICAM1: BioMAP Diversity Plus: 3C Assay for Intercellular Adhesion Molecule 1 (ICAM1) Biomarker Activity (AID 2283003; active = hit-call score of the fitted dose curve at least 0.9, where 1 is the maximum; inactive = score below 0.9); conditions: primary human endothelial cells (HUVEC); actives raise or lower the signal
How it was run: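 Human vascular endothelial primary cells, 3C conditions, 24 h treatment. ICAM-1 by ELISA.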

[19] = BSK_3C_uPAR: BioMAP Diversity Plus: 3C Assay for Urokinase-type plasminogen activator receptor (uPAR) Biomarker Activity (AID 2282998; active = hit-call score of the fitted dose curve at least 0.9, where 1 is the maximum; inactive = score below 0.9); conditions: BioMAP 3C HUVEC, uPAR biomarker ELISA; actives raise or lower the signal
How it was run: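 Readout: ELISA for surface uPAR. System: human umbilical vein endothelial primary cells, 24 h after chemical exposure. Analysis: bidirectional fit, DMSO baseline.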

[20] = ATG_NF_kB_CIS: Attagene CIS-FACTORIAL HepG2 Assay for human Nuclear Factor Kappa B (NF-kB) (AID 2282991; active = hit-call score of the fitted dose curve at least 0.9, where 1 is the maximum; inactive = score below 0.9); conditions: HepG2 Attagene cis-factorial NF-kB reporter mRNA; actives raise or lower the signal
How it was run: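 After 24 h compound incubation, transfected HepG2 cells yield total RNA; reporter cDNA is PCR-amplified, end-labelled with 6-FAM, HpaI-digested and analysed on a genetic analyser. Endogenous factor activity, DMSO-referenced bidirectional fit.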

Measured: AC50

O=C(Nc1ccc(Cl)c(Cl)c1)c1cc(Cl)cc(Cl)c1O
active: [1] 0.522 µM | [2] 1.11 µM | [3] 10.9 µM | [4] 4.32 µM | [6] 4.33 µM
inactive: [5] | [7] | [8] | [9] | [10]

CCCCCCCCCCCCOS(=O)(=O)O
inactive: [11] | [12] | [13] | [14]

CCN(CC)CC
inactive: [1] | [3] | [4] | [5] | [15] | [7] | [10]

CC1CCC(CO)CC1 (centres undefined)
inactive: [1] | [2] | [4] | [5] | [16] | [17] | [15] | [8] | [10]

Oc1c(Cl)cc(Cl)cc1Sc1cc(Cl)cc(Cl)c1O
inactive: [3] | [5] | [7] | [8] | [10]
active: [1] 3 µM | [11] 22.2 µM and 21 µM | [12] 31.3 µM and 28.6 µM | [13] 22.2 µM and 18.5 µM | [4] 11.1 µM | [14] 5.56 µM and 4.63 µM | [6] 2.69 µM | [15] 1.9 µM

CNNCc1ccc(C(=O)NC(C)C)cc1
inactive: [1] | [2] | [3] | [4] | [5] | [6] | [15] | [8] | [10]

COCN(COC)c1nc(N(COC)COC)nc(N(COC)COC)n1
not listed: [6] | [8] | [9] | [10] | [16] | [17] | [19] | [20]
inactive: all other assays above

CCCCCCCCCCCC(=O)O
active: [1] 100 µM | [2] 90.6 µM | [6] 52.9 µM
inactive: [1] | [2] | [4] | [5] | [16] | [17] | [6] | [15] | [7] | [10]

NCCN
inactive: [1] | [3] | [5] | [16] | [17] | [6]

Oc1ccc(Cc2ccccc2O)cc1
active: [1] 81 µM | [13] 149 nM | [14] 15.9 µM
inactive: [2] | [3] | [11] | [19] | [12] | [13] | [4] | [5] | [14] | [6] | [15] | [10]

O=C1Cc2ccccc2N1c1c(Cl)cccc1Cl
inactive: [20] | [5] | [6] | [10]
active: [1] 23.2 µM

CC(C)(C)C1CCCCC1O (centres undefined)
inactive: [1] | [2] | [3] | [5] | [16] | [15] | [7] | [8] | [9] | [10]

Cn1sccc1=O
inactive: [4] | [16] | [15] | [10]
active: [1] 161 µM | [2] 171 µM

Cc1ccc(S(=O)(=O)O)cc1
inactive: [1] | [2] | [3] | [4] | [16] | [17] | [15] | [8] | [10]

CC(=O)Nc1ccc(O)cc1
inactive: [11] | [12] | [13] | [5] | [17] | [14] | [10]

O=C1OC2(c3ccccc31)c1cc(I)c(O)c(I)c1Oc1c2cc(I)c(O)c1I
active: [11] 12 µM | [12] 12 µM | [13] 8420 nM | [18] 12 µM | [15] 5.08 µM and 15.4 µM
inactive: [1] | [2] | [3] | [4] | [5] | [14] | [15] | [8] | [9] | [10]

CS(=O)(=O)c1ccc([C@@H](CC2CCCC2)C(=O)Nc2cnccn2)cc1Cl
active: [2] 122 µM | [14] 31.6 µM
inactive: [3] | [11] | [12] | [13] | [4] | [5] | [6] | [10]

Nc1ccn([C@@H]2O[C@H](CO)[C@@H](O)C2O)c(=O)n1 (some centres undefined)
inactive: [1] | [4] | [10]
active: [5] 56.6 µM
